Hits are enriched below; roughly 19% of the tested compounds scored in any of these assays.
SARS PLP yeast: SARS-CoV PLP inhibition in yeast; Potency, µM (series often up to 32.9 µM), inactives show at the top dose activity, positive = growth rescue, hits mostly activators; hit rate 0.19% among 330,000; AID 485353; S. cerevisiae expressing SARS-CoV PLpro, growth rescue; calls by dose curve; further: potency means the concentration at half of the fitted maximal effect; 0% is about no effect; nearly all actives have a fitted effect of over 55% in size
AMA1-RON2 inh: disrupts binding of P. falciparum AMA1 to RON2 | AID 720542 | AlphaScreen AMA1-biotinylated RON2 peptide binding | hit rate 0.2% among 360,000 | Potency, µM (titrated, usually from 58.2 µM), without a hit: at the top dose activity change, negative = inhibition, most hits filed as inhibitors;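 further: potency means the concentration at half of the fitted maximal effect; 0% = vehicle wells and -100% = peptide control; nearly all actives have a fitted effect of over 45% in size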
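AMA1 (3D7) with his tag at 25 nM final met compounds first, then biotinylated RON2 peptide at 25 nM; detection used donor plus acceptor beads, 10 µg/mL apiece, read by AlphaScreen after 30 min at room temperature.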
Pf growth 48h: P. falciparum growth inhibition at 48 hours (one generation); Potency, µM (top dose mostly 28.7 µM), without a hit: at the highest dose activity change, negative = inhibition, hits mostly inhibitors; hit rate 5.9% among 310,000; P. falciparum luciferase growth in erythrocytes, 48 h; further: potency means the concentration at half of the fitted maximal effect; on the % scale 0 is the no-effect control and ±100 the full control effect
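Read-out is firefly luciferase luminescence from an integrated reporter in P. falciparum, so falling signal marks reduced parasite growth. Infected erythrocytes were at 2% hematocrit and 0.1% parasitemia (final) in Albumax-supplemented RPMI 1640.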
Pf growth 96h: P. falciparum growth inhibition at 96 hour, primary screen for plastid delayed-death inhibitors; P. falciparum luciferase reporter growth, 96 h; Potency, µM (titrated, usually from 28.7 µM), for the others: at the top dose activity change, negative = inhibition, most hits filed as inhibitors; hit rate 6.9% among 320,000; AID 504834; further: potency means the concentration at half of the fitted maximal effect; on the % scale 0 is the no-effect control and ±100 the full control effect
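P. falciparum expressing integrated firefly luciferase, in erythrocytes at 2% hematocrit, 0.05% parasitemia, incubated with compounds 96 h at 37 C, 5% CO2. Growth inhibition read as loss of luminescence; two-generation exposure targets delayed-death apicoplast inhibitors.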
Shiga toxin inh: Shiga toxin inhibition; Vero cells, Shiga toxin protein synthesis inhibition reporter; hit rate 9.2% among 290,000; inhibition, % at 38.7 µM; AID 2315; in the data active means inhibition mostly above about 28%, no sharp cut-off; inactive means mostly below about 43%; further: 0% is about no effect
CHX counter: affects cycloheximide protein synthesis inhibition readout, counter-screen. cell reporter, cycloheximide protein synthesis inhibition counterscreen. max response, %. hit rate 12% among 300,000. AID 2314; in the data active means max response mostly above about 13%, no sharp cut-off; inactive means mostly below about 14%; further: read at 38.3 µM for the half of the compounds with a filed dose; 0% is about no effect
Starred values were filed as active, the others as inactive; ? = inconclusive; . = no result shown; [ ] = dose if it differs, or a comment. Unless noted, the call rests on the fitted dose curve; in most records, active means well fitted curve in the direction sought with a large enough effect; inconclusive means small, poorly fitted or top-dose-only effect, or another doubt; inactive means no such curve, though single readings can be large; an effect the other way counts as inactive or inconclusive.

SMILES	SARS PLP yeast	AMA1-RON2 inh	Pf growth 48h	Pf growth 96h	Shiga toxin inh	CHX counter
COc1ccc2[nH]c3c(c2c1)CCN1C(=O)N([C@@H](C)C(=O)NCCc2ccc(OC)c(OC)c2)C(=O)[C@]31C	4%	-11%	?	10µM*	-4	-2
CC(=O)c1c(O)c2ccccc2n(Cc2ccccc2)c1=O	-2%	39%	?	13µM*	21	-1
C=CCn1c(SCc2ccc(C(=O)Nc3ccccc3)cc2)nnc1-c1ccccc1	8%	-10%	36%	15%	36	19*
COc1ccc(C(=O)C(CN2CCOCC2)c2ccccc2)cc1F (centres undefined)	-38%	0%	7%	-21%	-7	2
COc1ccc(Cn2nnc3c(=O)[nH]c(C4CCCN(C(=O)c5ccccc5)C4)nc32)cc1 (centres undefined)	1%	-2%	?	12µM*	-2	-1
COc1cc(/C(C)=N/NC(=O)CSc2nncn2C)ccc1OCc1ccccc1Cl	16%	-21%	?	?	84*	38*
O=C(c1ccccc1NS(=O)(=O)c1ccc(F)cc1F)N1CCCCC1	-10%	-10%	.	.	.	.
O=CNc1cc(-c2cccc(F)c2)cn2c(-c3ccc(F)c(Cl)c3)cnc12	.	31%	.	.	.	.
CC(Oc1cccc(Cl)c1)C(=O)N(C)CC(=O)Nc1ccc(N2CCOCC2)cc1 (centres undefined)	-2%	-3%	13%	3%	.	.
O=C1c2ccncc2C(=O)N1CNc1ccc(Cl)cc1	2%	-6%	6%	38%	29	-2
O=c1[nH]c(C2CCN(S(=O)(=O)c3ccc4c(c3)OCCO4)CC2)nc2c1nnn2Cc1ccccc1F	-2%	-16%	?	13µM*	-8	-7
COc1ccc(-c2noc(CCC(=O)NCCc3ccccc3)n2)cc1	-3%	-4%	0%[0.00184 µM]	-6%	45	25*
COc1ccc(-c2cc(CCCC(=O)NCCc3ccccc3)no2)cc1	-2%	8%	19%	-4%	67*	64*
Cc1cc(C)n(-c2ccc(NC(=O)C3CCN(Cc4cnc(C)s4)CC3)cc2)n1	19%	-14%	?	-23%	0	2
O=C(O)/C=C/C(=O)NNc1ncnc2ccccc12	5%	71%	40%	0%	81*	31*
COc1ccc(NC(C)=O)cc1S(=O)(=O)NC(Cc1ccccc1)C(=O)NCc1ccccc1C (centres undefined)	-1%	-2%	?	?	10	16*
CC1Sc2ccc(S(=O)(=O)N3CCC(C(=O)NCCc4ccccc4)CC3)cc2NC1=O (centres undefined)	-2%	5%	12µM*	?	6	15*
c1ccc(CCn2nnnc2C(c2cccnc2)N2CCOCC2)cc1 (centres undefined)	1%	-4%	-14%	2.6µM*	-9	5
COc1ccc(C(=O)CNc2cccc(F)c2)cc1	-5%	8%	46%	4%	87*	50*
CCn1ccnc1CN1CCCC(C(=O)c2cccc(C(F)(F)F)c2)C1 (centres undefined)	1%	38%	9.3µM*	13%	-10	-2
O=C(NCC1OCCCN1S(=O)(=O)c1cc(F)ccc1F)C(=O)NC1CCCCC1 (centres undefined)	6%	-20%	4%	13%	35	6
Cc1ccc2nc(-c3ccccc3)cc(C(=O)Nc3cccnc3)c2c1	5%	13%[11.6 µM]	2.1µM*	1.7µM*	.	.
Clc1ccc(C2(Cn3cncn3)OCCO2)c(Cl)c1	.	.	-21%	?	.	.
COc1ccc(C(C)(NC(C)=O)c2nc(-c3cccc(C(=O)O)c3)cs2)cc1 (centres undefined)	.	0%	.	.	.	.
CCN(CC)S(=O)(=O)c1cccc(NC(=O)CNc2cccc(S(=O)(=O)N3CCOCC3)c2)c1	2%	1%	?	?	.	.
SMILES	SARS PLP yeast	AMA1-RON2 inh	Pf growth 48h	Pf growth 96h	Shiga toxin inh	CHX counter
O=C(COc1ccc(CO)cc1Cl)Nc1ccc(F)cc1	3%	39%	.	25%	58*	48*
CCN(CC)CCN(Cc1cc2cc(C)ccc2[nH]c1=O)C(=O)Nc1ccccc1OC	1%	18%	?	.	-3	-3
COc1cc(CN(C)C(=O)C2CCN(S(=O)(=O)c3cccs3)CC2)ccc1OC(F)F	.	1%	.	.	.	.
CCCCSCCCNC(=O)Nc1ccc(CC)cc1	-5%	?	5%	?	6	11*
CCn1ccnc1[C@@H]1C[C@H]2CN(c3ccccc3OC)C(=O)[C@]23CCCN13	-1%	1%	12%	-10%	-13	-3
CC(=O)n1ccnc1	-5%	-3%	7%	27%	-2	-2
COc1ccccc1NS(=O)(=O)c1cccc(C(=O)N/N=C/c2c(CO)cnc(C)c2O)c1	-3%	?	12µM*	?	.	.
CCCC1COC(Cn2cncn2)(c2ccc(Cl)cc2Cl)O1 (centres undefined)	-20%	-10%	12µM*	10%	-14	-12
Cc1ccc(S(=O)(=O)Nc2cc3c4c(c2)CCN4C(=O)CC3)cc1	.	-19%	-28%	1%	.	.
C[C@@H]1[C@H](O)C[C@@]23COC(=O)C2=CCCC3[C@@]1(C)CCC1COC(=O)C1 (some centres undefined)	5%	8%	0.0033µM*	0.0026µM*	.	.
CCOc1ccc(S(=O)(=O)N2CCN(c3ccccc3OC)CC2)c2cccnc12	2%	4%	?	.	-22	-2
[O-][n+]1c2ccccc2[n+]([O-])c2cc(O)ccc21	-4%	?	.	26%	4	-4
COCc1cn(CC[C@@H]2CC[C@@H](NC(=O)Nc3ccc4c(c3)OCO4)[C@@H](CO)O2)nn1	.	2%	.	.	.	.
CCC(=O)O	.	.	.	.	61	25
COc1cc(OC)c(C2C=CC(=O)CC2)c(OC)c1 (centres undefined)	.	0%	.	.	.	.
COc1ccccc1NC(=O)N(Cc1ccco1)Cc1cc2cccc(C)c2[nH]c1=O	-4%	-13%	?	13µM*	-10	1
Cc1ccc(CSc2nnc(-c3ccccn3)n2C)cc1	-24%	-13%	-6%	12%	94*	24*
C=CCn1c(C)nnc1SCC(=O)Nc1ccccc1C(=O)NC1CC1	-5%	-4%	?	-3%	.	.
c1cnc2c(Oc3ncnc4sccc34)cccc2c1	-5%	-1%	31%	53%	27	11
Cc1ccc(C(=O)N2CCN(Cc3ccc4c(c3)OCO4)CC2)o1	3%	-24%	6%	81%	-15	-4
COC(=O)c1c(-c2ccccc2OC)sc2cc3c(cc12)OCO3	-12%	37%	.	.	.	.
COc1ccccc1C(c1nnnn1CS(=O)(=O)c1ccc(C)cc1)N1CCSCC1 (centres undefined)	-1%	0%	9.3µM*	100%	-19	-5

Compound activity as filed in PubChem BioAssay.
